Assay results published in PubChem BioAssay (Tox21).
Values joined by “and” are separate entries in the source; they are usually repeats but may differ in a detail not shown here. Identical values can stand only once. Results filed as inconclusive are left out. Active and inactive are the calls of the source. The call rests on the fitted dose curve; in most records, active means well fitted curve in the direction sought with a large enough effect in the repeat runs; inconclusive means weak or mixed curves; inactive means no such curve, though single readings can be large; an effect the other way counts as inactive or inconclusive.

Tests used:
[1] = A CellTox Green Cytotoxicity Assay to monitor cytotoxicity in HEK293 cells - 40 hour (AID 1224871); further: nearly all actives have a fitted effect of over 45% in size
In short: (§1)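 Tox21 screen in HEK293: membrane-impermeant cyanine dye fluoresces on binding dead-cell DNA; compound pinned 5 h post-seeding, plates held at 37 C, signal read repeatedly through 40 h.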

[2] = qHTS RealTime-Glo MT Cell Viability Assay in HEK293 cells - 16 hour (AID 1224872); further: top concentration of the series differs between compounds; nearly all actives have a fitted effect of over 50% in size
In short: (§2)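 Homogeneous bioluminescent viability format in HEK293 cells (600 cells/well). Following 5 h at 37 C/5% CO2, 23 nL compound was pintooled; the signal was measured repeatedly during 40 h incubation.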

[3] = qHTS RealTime-Glo MT Cell Viability Assay in HepG2 cells - 8 hour (AID 1224873); further: nearly all actives have a fitted effect of over 55% in size
In short: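 Real-time viability: cells seeded at 600 per well together with NanoLuc and cell-permeant prosubstrate, compounds added after 5 h incubation. Luminescence tracked at 0, 8, 16, 24, 32 and 40 h of exposure.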

[4] = qHTS RealTime-Glo MT Cell Viability Assay in HEK293 cells - 40 hour (AID 1224874); conditions: RealTime-Glo luminescence; max response: active compounds read low; further: nearly all actives have a fitted effect of over 50% in size
In short: (§3)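 HEK293 + NanoLuc + prosubstrate, 600 cells/well; 5 h, 37 C/5% CO2; compound 23 nL in DMSO by pintool; 37 C; luminescence read at 0, 8, 16, 24, 32 and 40 h time points.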

[5] = A CellTox Green Cytotoxicity Assay to monitor cytotoxicity in HEK293 cells - 24 hour (AID 1224875); further: series mostly up to about 77 µM; nearly all actives have a fitted effect of over 45% in size
In short: as §1

[6] = A CellTox Green Cytotoxicity Assay to monitor cytotoxicity in HepG2 cells - 16 hour (AID 1224876); further: nearly all actives have a fitted effect of over 45% in size
In short: (§4)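 Measurements at 0, 8, 16, 24, 32 and 40 h of treatment captured CellTox Green fluorescence in HepG2 cells that had been co-plated with reagent and preincubated 5 h at 37 C/5% CO2.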

[7] = qHTS RealTime-Glo MT Cell Viability Assay in HepG2 cells - 32 hour (AID 1224877); further: nearly all actives have a fitted effect of over 55% in size
In short: (§5)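 Cell number in HepG2 cultures estimated from NanoLuc luminescence generated by metabolic reduction of a prosubstrate by living cells. The homogeneous, nonlytic format allowed repeated reads at 0, 8, 16, 24, 32 and 40 h of compound exposure.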

[8] = A CellTox Green Cytotoxicity Assay to monitor cytotoxicity in HepG2 cells - 24 hour (AID 1224878); further: nearly all actives have a fitted effect of over 45% in size
In short: as §4

[9] = A CellTox Green Cytotoxicity Assay to monitor cytotoxicity in HepG2 cells - 40 hour (AID 1224879); further: nearly all actives have a fitted effect of over 40% in size
In short: as §4

[10] = qHTS RealTime-Glo MT Cell Viability Assay in HEK293 cells - 0 hour (AID 1224880)
In short: as §3

[11] = A CellTox Green Cytotoxicity Assay to monitor cytotoxicity in HEK293 cells - 32 hour (AID 1224881); further: nearly all actives have a fitted effect of over 40% in size
In short: as §1

[12] = A CellTox Green Cytotoxicity Assay to monitor cytotoxicity in HepG2 cells - 0 hour (AID 1224882); further: nearly all actives have a fitted effect of over 35% in size
In short: as §4

[13] = A CellTox Green Cytotoxicity Assay to monitor cytotoxicity in HepG2 cells - 32 hour (AID 1224883); further: nearly all actives have a fitted effect of over 50% in size
In short: as §4

[14] = A CellTox Green Cytotoxicity Assay to monitor cytotoxicity in HEK293 cells - 8 hour (AID 1224884); further: nearly all actives have a fitted effect of over 35% in size
In short: as §1

[15] = qHTS RealTime-Glo MT Cell Viability Assay in HepG2 cells - 16 hour (AID 1224885); further: nearly all actives have a fitted effect of over 50% in size
In short: as §5

[16] = qHTS RealTime-Glo MT Cell Viability Assay in HEK293 cells - 24 hour (AID 1224886)
In short: as §2

[17] = qHTS RealTime-Glo MT Cell Viability Assay in HepG2 cells - 0 hour (AID 1224889); further: nearly all actives have a fitted effect of over 50% in size
In short: as §5

[18] = A CellTox Green Cytotoxicity Assay to monitor cytotoxicity in HepG2 cells - 8 hour (AID 1224890); further: nearly all actives have a fitted effect of over 45% in size
In short: as §4

[19] = qHTS RealTime-Glo MT Cell Viability Assay in HEK293 cells - 8 hour (AID 1224887)
In short: as §3

[20] = A CellTox Green Cytotoxicity Assay to monitor cytotoxicity in HEK293 cells - 16 hour (AID 1224888); further: nearly all actives have a fitted effect of over 35% in size
In short: as §1
On the % scale 0 is the no-effect control and ±100 the full control effect.

CCCN(CCC)S(=O)(=O)c1ccc(C(=O)O)cc1
inactive: Potency [1] | Potency [2] | outcome [3] | max response [4] -6.3% and -3.84% and 10.6% | Potency [5] | Potency [6] | Potency [7] | Potency [8] | Potency [9] | Potency [10] | Potency [11] | Potency [12] | Potency [13] | Potency [14] | Potency [15] | Potency [16] | Potency [17] | Potency [18]

O=C(C1CCCCC1)N1CC(=O)N2CCc3ccccc3C2C1 (configuration not stated)
inactive: Potency [1] | Potency [2] | outcome [3] | max response [4] -18.7% | Potency [5] | Potency [6] | Potency [7] | Potency [8] | Potency [9] | Potency [10] | Potency [11] | Potency [12] | Potency [13] | Potency [14] | Potency [15] | Potency [16] | Potency [19] | Potency [17] | Potency [18]

O=C(c1ccccc1)C(O)c1ccccc1 (configuration not stated)
inactive: Potency [1] | Potency [2] | outcome [3] | max response [4] 5.88% and 18.1% and 4.15% | Potency [5] | Potency [6] | Potency [7] | Potency [8] | Potency [9] | Potency [10] | Potency [11] | Potency [12] | Potency [13] | Potency [14] | Potency [15] | Potency [16] | Potency [17] | Potency [18]

O=C(O)CCCCC(=O)O
inactive: Potency [1] | Potency [2] | outcome [3] | max response [4] 4.36% and 16.9% and 2.15% | Potency [5] | Potency [6] | Potency [7] | Potency [8] | Potency [9] | Potency [10] | Potency [11] | Potency [12] | Potency [13] | Potency [14] | Potency [15] | Potency [16] | Potency [20] | Potency [17] | Potency [18]

O=C(O)/C=C\C(=O)O
inactive: Potency [1] | Potency [2] | outcome [3] | max response [4] 3.82% and 7.29% and 0.357% | Potency [5] | Potency [6] | Potency [7] | Potency [8] | Potency [9] | Potency [10] | Potency [11] | Potency [12] | Potency [13] | Potency [14] | Potency [15] | Potency [16] | Potency [19] | Potency [17] | Potency [18]

NC(=O)c1ccccc1O
inactive: Potency [1] | Potency [2] | outcome [3] | max response [4] 0.307% and -0.424% and 11.5% | Potency [5] | Potency [6] | Potency [7] | Potency [8] | Potency [9] | Potency [10] | Potency [11] | Potency [12] | Potency [13] | Potency [14] | Potency [15] | Potency [16] | Potency [17] | Potency [18]

O=S(=O)(O)c1ccc2cc(O)ccc2c1
inactive: Potency [1] | Potency [2] | outcome [3] | max response [4] -0.603% [middle of 4 runs] | Potency [5] | Potency [6] | Potency [7] | Potency [8] | Potency [9] | Potency [10] | Potency [11] | Potency [12] | Potency [13] | Potency [14] | Potency [15] | Potency [16] | Potency [19] | Potency [20] | Potency [17] | Potency [18]

CC(O)CO (configuration not stated)
inactive: Potency [1] | Potency [2] | outcome [3] | max response [4] -4.92% and 4.28% and 2.26% | Potency [5] | Potency [6] | Potency [7] | Potency [8] | Potency [9] | Potency [10] | Potency [11] | Potency [12] | Potency [13] | Potency [14] | Potency [15] | Potency [16] | Potency [19] | Potency [17] | Potency [18]

NC(=O)c1cnccn1
inactive: Potency [1] | Potency [2] | outcome [3] | max response [4] -0.816% and 11.3% and 0.0586% | Potency [5] | Potency [6] | Potency [7] | Potency [8] | Potency [9] | Potency [10] | Potency [11] | Potency [12] | Potency [13] | Potency [14] | Potency [15] | Potency [16] | Potency [19] | Potency [20] | Potency [17] | Potency [18]

Cc1cc(=O)[nH]c(=S)[nH]1
inactive: Potency [1] | Potency [2] | outcome [3] | max response [4] -0.127% and 3.69% and 0.841% | Potency [5] | Potency [6] | Potency [7] | Potency [8] | Potency [9] | Potency [10] | Potency [11] | Potency [12] | Potency [13] | Potency [14] | Potency [15] | Potency [16] | Potency [19] | Potency [17] | Potency [18]

CCCCC(CC)COC(=O)/C=C/c1ccc(OC)cc1 (configuration not stated)
inactive: Potency [1] | Potency [2] | outcome [3] | max response [4] -5.76% and 7.72% and 2.19% | Potency [5] | Potency [6] | Potency [7] | Potency [8] | Potency [9] | Potency [10] | Potency [11] | Potency [12] | Potency [13] | Potency [14] | Potency [15] | Potency [16] | Potency [17] | Potency [18]

Nc1ccc(O)c(C(=O)O)c1
inactive: Potency [1] | Potency [2] | outcome [3] | max response [4] 1.04% and -2.7% and 0.776% | Potency [5] | Potency [6] | Potency [7] | Potency [8] | Potency [9] | Potency [10] | Potency [11] | Potency [12] | Potency [13] | Potency [14] | Potency [15] | Potency [16] | Potency [19] | Potency [20] | Potency [17] | Potency [18]
